# The full data set covers some 8,800 targets. This sample favours those with a hit. About 0.5% of all pairs of compound and target were hits. Unmarked numbers belong to inactive results.
# Legend:
# Experiment in all cases: log2 fold change, soluble protein after heating vs DMSO (PISA); higher = thermal stabilisation; K562 lysate, 10 uM; active = over 0.2 and 3.5 SD of the protein, either way, in both replicates (recomputed)
# [1] = compound: CN1CC[C@H](c2c(O)cc(O)c3c(=O)cc(-c4ccccc4Cl)oc23)[C@H](O)C1 [alvocidib]
# How it was run: (§1)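 K562 pellets were dounce-homogenised in PBS pH 7.4 containing 1 mM MgCl2, and the crude extract, at 1 mg/mL protein, was exposed to 10 μM compound for 30 min. Aliquots were heated for 3 min across 48°C-58°C, pooled, brought to 0.5% NP-40 at 4°C and spun at 21,000xg for 90 min, with the supernatant taken as soluble protein. TMTpro 16plex LC-MS/MS with equalised channel sums quantified that protein. Values are log-two fold changes in thermal stability relative to solvent controls, taken from duplicates.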
# [2] = compound: CN1CCc2c(c3ccccc3n2Cc2ccc(C(=O)NO)cc2)C1 [Tubastatin A]
# How it was run: as §1
# [3] = compound: CNC(=O)C1=CC=CC=C1NC2=NC(=NC=C2Cl)NC3=C(C=C(C=C3)N4CCOCC4)OC
# How it was run: as §1
# [4] = compound: CNC(=O)c1ccc(Nc2ncc(C(F)(F)F)c(NCc3nccnc3N(C)S(C)(=O)=O)n2)cc1 [defactinib]
# How it was run: as §1
# [5] = compound: CNc1nc(-c2ccc3c(N)n[nH]c3c2)cc(N2C[C@@H](C(=O)NC3CCCCC3)CC[C@H]2C)n1
# How it was run: as §1
# [6] = compound: COC(=O)N[C@@H](C)CNc1nccc(-c2cn(C(C)C)nc2-c2cc(Cl)cc(NS(C)(=O)=O)c2F)n1 [encorafenib]
# How it was run: as §1
# [7] = compound: COC(=O)[C@H](CCSC)NC(=O)C1=C(C=C(C=C1)NC[C@H](CS)N)C2=CC=CC=C2
# How it was run: as §1
# [8] = compound: COc1cc(Nc2ncc3c(n2)-c2ccc(Cl)cc2C(c2c(F)cccc2OC)=NC3)ccc1C(=O)O [alisertib]
# How it was run: as §1
# [9] = compound: COc1cc2nc(-c3cc(F)ccc3O)nc(N[C@@H]3CNC[C@H]3C(C)(C)O)c2cc1OC
# How it was run: as §1
# [10] = compound: COc1cc2ncnc(Nc3ccc(F)c(Cl)c3)c2cc1OCCCN1CCOCC1 [gefitinib]
# How it was run: as §1
# [11] = compound: CS(=O)(=O)CCNCc1ccc(-c2ccc3ncnc(Nc4ccc(OCc5cccc(F)c5)c(Cl)c4)c3c2)o1 [lapatinib]
# How it was run: as §1
# [12] = compound: CS(=O)(=O)N1CCN(Cc2cc3nc(-c4cccc5[nH]ncc45)nc(N4CCOCC4)c3s2)CC1 [pictilisib]
# How it was run: as §1
# [13] = compound: C[C@@H](Oc1cc(-c2cnn(C3CCNCC3)c2)cnc1N)c1c(Cl)ccc(F)c1Cl [crizotinib]
# How it was run: as §1
# [14] = compound: C[C@H](C1=CC=C(C=C1)C(=O)NC2=C3C=CNC3=NC=C2)N
# How it was run: as §1
# [15] = compound: C[C@H](Nc1ncnc2nc[nH]c12)c1cc2cccc(Cl)c2c(=O)n1-c1ccccc1 [duvelisib]
# How it was run: as §1
# [16] = compound: Cc1cc(Nc2cc(CN3CCOCC3)c3nc(C)c(Cc4ccc(Cl)cc4F)n3n2)n[nH]1 [gandotinib]
# How it was run: as §1
# [17] = compound: Cc1cc(Nc2cc(N3CCN(C)CC3)nc(Sc3ccc(NC(=O)C4CC4)cc3)n2)n[nH]1 [tozasertib]
# How it was run: as §1
# [18] = compound: Cc1ccc(-n2nc(C(C)(C)C)cc2NC(=O)Nc2ccc(OCCN3CCOCC3)c3ccccc23)cc1 [doramapimod]
# How it was run: as §1
# [19] = compound: Cc1ccc(NC(=O)c2ccc(CN3CC[C@H](N(C)C)C3)c(C(F)(F)F)c2)cc1Nc1nccc(-c2cncnc2)n1 [bafetinib]
# How it was run: as §1
# [20] = compound: Cc1cccc(CC(=O)N2CCc3c2ccc(-c2cn(C)c4ncnc(N)c24)c3F)n1
# How it was run: as §1
# Chain of UniProt Q9P0L2 (Q9P0L2 whole entry, looked up): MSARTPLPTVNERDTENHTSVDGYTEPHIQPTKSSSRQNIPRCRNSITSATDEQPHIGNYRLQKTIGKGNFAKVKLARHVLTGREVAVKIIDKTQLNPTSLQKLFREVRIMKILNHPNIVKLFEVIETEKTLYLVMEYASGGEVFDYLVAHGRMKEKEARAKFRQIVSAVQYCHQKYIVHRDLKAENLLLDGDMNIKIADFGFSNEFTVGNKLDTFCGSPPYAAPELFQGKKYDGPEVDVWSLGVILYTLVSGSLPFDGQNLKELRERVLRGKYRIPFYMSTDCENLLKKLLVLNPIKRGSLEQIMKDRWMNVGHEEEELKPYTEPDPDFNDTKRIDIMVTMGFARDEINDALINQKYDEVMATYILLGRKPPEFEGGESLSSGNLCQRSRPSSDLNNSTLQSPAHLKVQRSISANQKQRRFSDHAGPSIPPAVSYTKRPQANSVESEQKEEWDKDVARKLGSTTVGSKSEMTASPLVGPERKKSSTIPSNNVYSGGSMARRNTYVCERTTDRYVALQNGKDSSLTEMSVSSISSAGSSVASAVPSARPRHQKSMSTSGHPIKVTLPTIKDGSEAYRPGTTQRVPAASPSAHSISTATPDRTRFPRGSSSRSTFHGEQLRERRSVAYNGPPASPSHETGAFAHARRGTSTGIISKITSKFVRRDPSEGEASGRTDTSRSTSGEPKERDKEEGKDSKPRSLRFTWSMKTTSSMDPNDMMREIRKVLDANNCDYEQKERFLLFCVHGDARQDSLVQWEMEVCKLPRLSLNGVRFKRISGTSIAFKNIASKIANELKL
# Chain of UniProt Q9UI95 (Q9UI95 whole entry, looked up): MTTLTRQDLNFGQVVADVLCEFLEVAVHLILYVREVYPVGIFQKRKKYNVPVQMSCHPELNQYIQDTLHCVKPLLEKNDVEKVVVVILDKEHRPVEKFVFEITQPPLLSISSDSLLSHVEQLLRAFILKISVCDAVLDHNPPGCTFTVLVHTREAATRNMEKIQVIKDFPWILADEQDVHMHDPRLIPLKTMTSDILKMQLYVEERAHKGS
# Chain of UniProt P45984 (P45984 whole entry, looked up): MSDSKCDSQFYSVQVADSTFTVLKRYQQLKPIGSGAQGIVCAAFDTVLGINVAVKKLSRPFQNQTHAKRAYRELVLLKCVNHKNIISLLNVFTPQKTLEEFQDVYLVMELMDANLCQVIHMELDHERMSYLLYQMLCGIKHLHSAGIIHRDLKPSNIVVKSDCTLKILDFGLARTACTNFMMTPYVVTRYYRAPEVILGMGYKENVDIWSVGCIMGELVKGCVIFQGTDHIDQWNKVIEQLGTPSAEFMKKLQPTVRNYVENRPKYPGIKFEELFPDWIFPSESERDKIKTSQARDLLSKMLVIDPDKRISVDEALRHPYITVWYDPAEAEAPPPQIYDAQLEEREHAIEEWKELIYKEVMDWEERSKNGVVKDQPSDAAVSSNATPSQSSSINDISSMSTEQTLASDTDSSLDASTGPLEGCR
# Chain of UniProt Q9BQ69 (Q9BQ69 whole entry, looked up): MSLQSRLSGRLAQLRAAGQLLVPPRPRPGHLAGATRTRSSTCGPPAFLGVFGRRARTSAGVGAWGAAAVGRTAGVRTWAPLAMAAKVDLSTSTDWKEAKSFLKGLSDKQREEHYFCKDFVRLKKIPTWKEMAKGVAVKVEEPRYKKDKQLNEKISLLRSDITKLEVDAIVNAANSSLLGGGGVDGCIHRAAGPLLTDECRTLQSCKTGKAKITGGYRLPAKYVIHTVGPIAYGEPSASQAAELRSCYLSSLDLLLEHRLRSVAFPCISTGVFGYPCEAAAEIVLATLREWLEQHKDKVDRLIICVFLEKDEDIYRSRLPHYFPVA
# Chain of UniProt Q9NS87 (Q9NS87 whole entry, looked up): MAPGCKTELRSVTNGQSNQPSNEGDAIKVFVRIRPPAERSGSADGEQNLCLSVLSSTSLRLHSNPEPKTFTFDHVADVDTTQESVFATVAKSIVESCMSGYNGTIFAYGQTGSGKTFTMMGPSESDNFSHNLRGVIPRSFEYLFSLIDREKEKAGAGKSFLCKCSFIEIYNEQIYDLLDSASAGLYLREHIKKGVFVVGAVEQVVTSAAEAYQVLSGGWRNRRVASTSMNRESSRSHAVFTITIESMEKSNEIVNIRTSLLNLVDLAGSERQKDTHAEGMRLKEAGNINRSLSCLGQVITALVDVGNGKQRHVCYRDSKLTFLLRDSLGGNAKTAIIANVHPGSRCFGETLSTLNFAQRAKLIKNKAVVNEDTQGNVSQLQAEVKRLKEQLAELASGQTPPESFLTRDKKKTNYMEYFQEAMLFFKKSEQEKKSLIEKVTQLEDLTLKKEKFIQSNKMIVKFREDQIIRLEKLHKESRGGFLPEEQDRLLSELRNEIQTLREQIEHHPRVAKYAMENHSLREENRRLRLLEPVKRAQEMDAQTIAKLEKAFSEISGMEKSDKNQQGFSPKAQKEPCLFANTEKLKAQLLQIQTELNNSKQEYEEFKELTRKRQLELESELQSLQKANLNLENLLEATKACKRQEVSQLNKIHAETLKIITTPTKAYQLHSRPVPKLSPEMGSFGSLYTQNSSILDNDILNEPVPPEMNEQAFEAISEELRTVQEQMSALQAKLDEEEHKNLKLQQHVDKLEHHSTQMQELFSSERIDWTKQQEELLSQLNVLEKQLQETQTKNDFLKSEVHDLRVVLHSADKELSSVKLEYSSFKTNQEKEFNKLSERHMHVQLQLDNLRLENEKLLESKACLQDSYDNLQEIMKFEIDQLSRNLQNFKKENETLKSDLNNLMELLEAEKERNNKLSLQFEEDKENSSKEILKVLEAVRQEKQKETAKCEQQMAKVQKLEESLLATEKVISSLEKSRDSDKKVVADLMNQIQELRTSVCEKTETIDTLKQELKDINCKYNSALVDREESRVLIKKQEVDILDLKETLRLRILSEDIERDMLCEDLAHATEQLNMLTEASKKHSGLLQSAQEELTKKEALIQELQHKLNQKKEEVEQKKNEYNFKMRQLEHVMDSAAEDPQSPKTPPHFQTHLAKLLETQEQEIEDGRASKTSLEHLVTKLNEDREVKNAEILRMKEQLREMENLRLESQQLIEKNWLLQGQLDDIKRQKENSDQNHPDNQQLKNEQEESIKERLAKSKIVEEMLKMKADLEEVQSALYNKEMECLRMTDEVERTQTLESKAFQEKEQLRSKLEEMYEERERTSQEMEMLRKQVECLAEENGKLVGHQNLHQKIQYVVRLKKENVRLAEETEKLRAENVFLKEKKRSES
# Chain of UniProt P52732 (P52732 whole entry, looked up): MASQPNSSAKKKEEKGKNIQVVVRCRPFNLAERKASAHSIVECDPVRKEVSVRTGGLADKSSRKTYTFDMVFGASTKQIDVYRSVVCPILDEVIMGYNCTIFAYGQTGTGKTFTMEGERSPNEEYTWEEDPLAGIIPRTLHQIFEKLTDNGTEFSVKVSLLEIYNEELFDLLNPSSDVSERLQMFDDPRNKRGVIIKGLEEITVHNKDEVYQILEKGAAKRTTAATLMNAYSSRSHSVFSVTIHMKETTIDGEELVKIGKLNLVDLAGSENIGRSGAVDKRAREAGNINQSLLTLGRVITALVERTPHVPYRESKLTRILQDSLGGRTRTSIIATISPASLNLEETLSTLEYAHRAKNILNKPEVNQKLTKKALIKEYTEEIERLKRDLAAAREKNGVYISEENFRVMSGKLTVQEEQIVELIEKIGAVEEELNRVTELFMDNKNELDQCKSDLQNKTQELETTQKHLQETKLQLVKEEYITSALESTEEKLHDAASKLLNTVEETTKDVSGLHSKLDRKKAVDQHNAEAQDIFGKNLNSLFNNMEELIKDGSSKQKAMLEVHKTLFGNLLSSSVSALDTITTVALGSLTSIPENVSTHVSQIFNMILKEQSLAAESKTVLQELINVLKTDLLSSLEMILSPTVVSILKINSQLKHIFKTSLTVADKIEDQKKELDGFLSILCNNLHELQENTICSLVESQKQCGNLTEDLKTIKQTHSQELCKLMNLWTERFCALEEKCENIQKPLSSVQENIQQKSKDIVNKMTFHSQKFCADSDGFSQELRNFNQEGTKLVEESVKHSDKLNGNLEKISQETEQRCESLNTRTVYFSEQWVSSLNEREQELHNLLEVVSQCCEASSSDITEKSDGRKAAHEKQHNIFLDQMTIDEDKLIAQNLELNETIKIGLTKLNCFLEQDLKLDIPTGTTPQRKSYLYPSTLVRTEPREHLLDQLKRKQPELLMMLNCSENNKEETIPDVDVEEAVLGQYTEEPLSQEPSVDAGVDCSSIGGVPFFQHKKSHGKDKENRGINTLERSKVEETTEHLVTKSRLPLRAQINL
Target,log2 fold change [1],log2 fold change [2],log2 fold change [3],log2 fold change [4],log2 fold change [5],log2 fold change [6],log2 fold change [7],log2 fold change [8],log2 fold change [9],log2 fold change [10],log2 fold change [11],log2 fold change [12],log2 fold change [13],log2 fold change [14],log2 fold change [15],log2 fold change [16],log2 fold change [17],log2 fold change [18],log2 fold change [19],log2 fold change [20]
LIG3 (UniProt P49916),-0.017,-0.142,0.007,0.006,-0.002,0.023,0.121,-0.009,-0.008,-0.015,-0.007,0.006,-0.044,-0.008,0.01,-0.05,-0.004,0.016,-0.046,0.016
KIF15 (UniProt Q9NS87),-0.002,-0.058,0.006,-0.011,0.006,0.01,0.121,-0.013,-0.014,0.003,-0.02,0.006,-0.017,0,-0.002,-0.017,0.008,0.006,-0.025,0.033
MAD2L2 (UniProt Q9UI95),-0.026,0.051,0.033,0.06,0.064,-0.069,0.022,0.04,0.135,-0.006,-0.003,0.058,-0.142,-0.008,-0.001,-0.127,0.042,0.022,-0.11,0.073
MAPK9 (UniProt P45984),0.028,-0.064,0.44 (active),0.056,0.006,0.17,-0.019,-0.021,0.006,0.027,0.001,0.088,-0.021,0.026,0.006,0.035,0.033,0.192,-0.011,-0.15
MACROD1 (UniProt Q9BQ69),0.12,-0.104,0.012,0.039,0.015,0.029,-0.074,-0.037,-0.001,0.033,0.011,-0.013,-0.066,0.084,0.04,-0.017,-0.03,-0.012,-0.102,0.052
MMS19 isoform 8 (UniProt Q96T76),0.008,-0.144,0,-0.027,0.007,0.014,0.128,0.002,0.001,-0.022,-0.03,-0.04,-0.074,0.049,-0.003,-0.101,-0.004,0.023,-0.066,0.004
KIF11 (UniProt P52732),0.008,-0.107,0.035,-0.007,-0.022,0.034,0.032,-0.013,-0.003,0.016,0,0.021,0.001,-0.03,0.017,-0.042,0.006,0.014,-0.014,0.063
MARK1 (UniProt Q9P0L2),-0.053,-0.087,-0.27,-0.267,0.072,0.075,0.226,-0.007,-0.134,-0.004,0.037,-0.065,-0.175,0.026,-0.002,-0.192,-0.084,0.155,-0.034,0.05

# — the supplement of paper PMC10849652
